PubChem BioAssay (EPA / NIEHS)
Inconclusive results are not listed. Calls of active or inactive are those of the source. Rule for the calls: active = hit-call score of the fitted dose curve at least 0.9, where 1 is the maximum; inconclusive = response in the unintended direction; inactive = score below 0.9.

Legend:
[1] = VALA_TUBHUV_Agonist_CellCount: Viability Assessment in the VALA Sciences human Umbilical Vein Endothelial Tubule Formation (TUBHUV) Agonism Assay (AID 2284309)
Protocol: (§1) VALA_TUBHUV_Agonist is a cell-based, multiplexed assay that uses human umbilical vein endothelial cells (HUVEC). Measurements were taken 72 hours after chemical dosing in a 96-well plate.VALA_TUBHUV_Agonist_CellCount is the one of two assay components measured from the VALA_TUBHUV_Agonist assay. It is designed to make measurements of viability, a form of viability reporter, as detected with fluorescence intensity signals by HCS Fluorescent Imaging technology. Data from the assay component VALA_TUBHUV_Agonist_CellCount was analyzed at the endpoint, VALA_TUBHUV_Agonist_CellCount, in the positive analysis fitting direction relative to DMSO as the negative control and baseline of activity. Using a type of viability reporter, loss-of-signal activity can be used to understand viability. To generalize the intended target to other relatable targets, this assay endpoint is annotated to the cell cycle intended target family, where the subfamily is cell count.
(§2) This HUVEC-HDF assay was designed to detect chemical suppression of tubulogenesis, i.e. antagonism. To measure tubulogenesis antagonism, HUVEC cells were co-cultured with HDF cells at a 1:3 ratio for 3-days in 10 ng/ml VEGF (i.e., favorable conditions with growth factors), then changed to assay medium containing 10 ng/ml VEGF and ToxCast compounds for an additional 3-day period. […]

[2] = VALA_TUBHUV_Antagonist_CellCount: Viability Assessment in the VALA Sciences human Umbilical Vein Endothelial Tubule Formation (TUBHUV) Antagonism Assay (AID 2284310)
Protocol: as §1, with “VALA_TUBHUV_Antagonist” for “VALA_TUBHUV_Agonist”, “plate.VALA_TUBHUV_Antagonist_CellCount” for “plate.VALA_TUBHUV_Agonist_CellCount”, “VALA_TUBHUV_Antagonist_CellCount” for “VALA_TUBHUV_Agonist_CellCount”, “VALA_TUBHUV_Antagonist_CellCount,” for “VALA_TUBHUV_Agonist_CellCount,”
as §2

[3] = VALA_MIGHUV2_Bcatenin: VALA Sciences human Umbilical Vein Endothelial Cell Migration (MIGHUV) Assay, Nuclear Translocation of beta-Catenin after Recovery (AID 2284315)
Protocol: VALA_MIGHUV2_BCatenin is a cell-based, multiplexed assay that uses umbilical vein-derived endothelial cells (HUVEC). Measurements were taken 24 hours after chemical dosing in a 96-well plate.VALA_MIGHUV2_Bcatenin is the one of two assay components measured from the VALA_MIGHUV2 assay. It is designed to make measurements of nuclear translocation of CTNB, a form of morphology reporter, as detected with fluorescence intensity signals by HCS Fluorescent Imaging technology.Data from the assay component VALA_MIGHUV2_BCatenin was analyzed at the endpoint, VALA_MIGHUV2_BCatenin, in the positive analysis fitting direction relative to DMSO as the negative control and baseline of activity. Using a type of morphology reporter, gain-of-signal activity can be used to understand developmental effects. To generalize the intended target to other relatable targets, this assay endpoint is annotated to the neurodevelopment intended target family, where the subfamily is migration.
Cells were seeded on 384-well microplates (day-0) at a density of 9000 cells per well for detection of wound area recovery or 4000 cells per well for detection of beta-catenin (CTNB) immunoreactivity and incubated in Endothelial Cell Growth Medium (CAI, San Diego; catalog 211-500). After 24 hours of culture, the HUVEC plates were scratched using a custom scratch head with the Bravo liquid handling system. […]

[4] = VALA_MIGHUV2_WoundArea: VALA Sciences human Umbilical Vein Endothelial Cell Migration (MIGHUV) Assay, Area of Scratch Wound after Recovery (AID 2284316)
Procedure, shortened: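 HUVEC seeded at 9000 cells/well, scratched after 24 h; test chemical added within 30 min, 6-point concentration response in triplicate (0.1% DMSO vehicle). After 24 h wound recovery, cells fixed and Hoechst-stained nuclei in wound area imaged; Cytochalasin D reference control.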

Measured: outcome

Cc1ccc(N)cc1N
inactive: [1] | [2] | [3] | [4]
